Measured values taken from PubChem BioAssay.
Inconclusive results are not listed. Active and inactive are the calls of the source.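 The calls were made as follows, unless noted: active = normalized viability below 100% at a tested concentration; inactive = the rest.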

Key:
[1] = viability loss in pontine glioma line – cell-based, SU-DIPG-XVII, MIPE5.0, CellTiter-Glo, qHTS, dose response (AID 1347060; cut-off not given, nearly all actives have AC50 up to about 26 µM;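 as to AC50: cells exposed to compound for 48 hours before viability readout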); settings: CellTiter-Glo ATP luminescence
[2] = viability loss in pontine glioma line – cell-based, SU-DIPG-XIII, MIPE4.0, CellTiter-Glo, qHTS, dose response (AID 1347061; cut-off not given, nearly all actives have AC50 up to about 37 µM;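 also: cells exposed to compound for 48 hours before readout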); settings: CellTiter-Glo ATP luminescence
[3] = viability loss in pontine glioma line – cell-based, JHH-DIPG-1, MIPE4.0, CellTiter-Glo, qHTS, dose response (AID 1347062; cut-off not given, nearly all actives have AC50 up to about 27 µM;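 as to AC50: cells exposed to compound for two days before readout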); settings: JHH-DIPG-1 viability, CellTiter-Glo ATP luminescence
[4] = viability loss in pontine glioma line – cell-based, SU-DIPG-IV, MIPE4.0, CellTiter-Glo, qHTS, dose response (AID 1347063; cut-off not given, nearly all actives have AC50 up to about 30 µM;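 also: compound exposure lasted 48 hours before the viability readout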); settings: CellTiter-Glo ATP luminescence
[5] = viability loss in pontine glioma line – cell-based, SU-DIPG-XIII, MIPE5.0, CellTiter-Glo, qHTS, dose response (AID 1347064; cut-off not given, nearly all actives have AC50 up to about 23 µM;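 as to AC50: cells exposed to compound for 48 hours before the viability read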); settings: CellTiter-Glo ATP luminescence
[6] = viability loss in pontine glioma line – cell-based, SU-DIPG-XXV, MIPE5.0, CellTiter-Glo, qHTS, dose response (AID 1347065; cut-off not given, nearly all actives have AC50 up to about 26 µM;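 also: cells exposed to compound for 48 hours before ATP readout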); settings: CellTiter-Glo ATP luminescence
[7] = growth inhibition of DIPG cells – cell-based, MIPE4.0 library, CellTiter-Glo luminescence, qHTS (AID 1347066; cut-off not given, nearly all actives have AC50 up to about 30 µM;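 also: cells exposed to compound for 48 hours before readout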); settings: SU-DIPG-VI viability, CellTiter-Glo ATP luminescence
[8] = JHH-DIPG-1 glioma cell viability, MIPE5.0 library, CellTiter-Glo luminescence, qHTS (AID 1347067; cut-off not given, nearly all actives have AC50 up to about 26 µM;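 also: cells exposed to compound for 48 hours before readout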); settings: JHH-DIPG-1 glioma viability, CellTiter-Glo ATP luminescence
[9] = growth inhibition of DIPG cells – cell-based, MIPE5.0 library, qHTS (AID 1347068; cut-off not given, nearly all actives have IC50 up to about 30 µM;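 as to IC50: cells exposed to compound for 48 hours before viability readout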); settings: SU-DIPG-XXV viability
[10] = viability loss with induced miR-34 in A549 – imaging, A549 dox-inducible miR-34, nuclei and caspase counts, primary screen (AID 1347080;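 active = compounds whose cell count with miR-34 switched on is under 0.7 times the count with it off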); settings: A549 miR-34 inducible, Hoechst nuclei count, 48 h
[11] = MELAS cybrid and Rieske KO viability enhancers – cell-based, MELAS cybrids, Rieske KO mouse fibroblasts, CellTiter-Glo, primary screen (AID 1508586;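 active = mean z-score across replicates of 1.96 or higher in either the MELAS or the Rieske mutant cell line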;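 also: z relative to plate mean and SD of compound and empty wells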); settings: low glucose
[12] = compounds altering HSF1 focus formation in cells – imaging, Selleck Cancer Library (AID 1347162; in the data active = plate-normalised HSF1 focus index below about 0.46); settings: human cells, HSF1 nuclear foci imaging, at 10 µM; SSMD: measured here: HSF1 foci SSMD mean; cell count: measured here: cell number; plate-normalised HSF1 focus index: stronger effect = lower value
[13] = drug combination growth inhibition, ovarian cancer – cell-based, oncology-focused library, rucaparib conditional, profiling panel (AID 1508598); settings: patient-derived ovarian cancer cells, CellTiter-Glo viability, 144 h, stronger effect = lower value
[14] = stronger effect = lower value, cell number ratio, induced over uninduced
[15] = measured here: relative caspase fold change +Dox/-Dox
[16] = measured here: total cells with miR-34 induction, stronger effect = lower value
[17] = measured here: total cells without miR-34 induction
[18] = MELAS cybrid survival, CellTiter-Glo 48 h, stronger effect = higher value
[19] = Rieske KO mouse fibroblast survival, CellTiter-Glo 72 h
[20] = at 0.000305 µM, OCI-C5x cells, with rucaparib 10 µM, 100% = cells with rucaparib alone
[21] = at 0.000305 µM, OCI-C5x cells, without rucaparib
[22] = at 0.000305 µM, OCI-P5x cells, with rucaparib 20 µM, 100% = cells with rucaparib alone
[23] = at 0.000305 µM, OCI-P5x cells, without rucaparib
[24] = at 0.00122 µM, OCI-C5x cells, with rucaparib 10 µM, 100% = cells with rucaparib alone
[25] = at 0.00122 µM, OCI-C5x cells, without rucaparib
[26] = at 0.00122 µM, OCI-P5x cells, with rucaparib 20 µM, 100% = cells with rucaparib alone
[27] = at 0.00122 µM, OCI-P5x cells, without rucaparib
[28] = at 0.00488 µM, OCI-C5x cells, with rucaparib 10 µM, 100% = cells with rucaparib alone
[29] = at 0.00488 µM, OCI-C5x cells, without rucaparib
[30] = at 0.00488 µM, OCI-P5x cells, with rucaparib 20 µM, 100% = cells with rucaparib alone
[31] = at 0.00488 µM, OCI-P5x cells, without rucaparib
[32] = at 0.0195 µM, OCI-C5x cells, with rucaparib 10 µM, 100% = cells with rucaparib alone
[33] = at 0.0195 µM, OCI-C5x cells, without rucaparib
[34] = at 0.0195 µM, OCI-P5x cells, with rucaparib 20 µM, 100% = cells with rucaparib alone
[35] = at 0.0195 µM, OCI-P5x cells, without rucaparib
[36] = at 0.0781 µM, OCI-C5x cells, with rucaparib 10 µM, 100% = cells with rucaparib alone
[37] = at 0.0781 µM, OCI-C5x cells, without rucaparib
[38] = at 0.0781 µM, OCI-P5x cells, with rucaparib 20 µM, 100% = cells with rucaparib alone
[39] = at 0.0781 µM, OCI-P5x cells, without rucaparib
[40] = at 0.313 µM, OCI-C5x cells, with rucaparib 10 µM, 100% = cells with rucaparib alone
[41] = at 0.313 µM, OCI-C5x cells, without rucaparib
[42] = at 0.313 µM, OCI-P5x cells, with rucaparib 20 µM, 100% = cells with rucaparib alone
[43] = at 0.313 µM, OCI-P5x cells, without rucaparib
[44] = at 1.25 µM, OCI-C5x cells, with rucaparib 10 µM, 100% = cells with rucaparib alone
[45] = at 1.25 µM, OCI-C5x cells, without rucaparib
[46] = at 1.25 µM, OCI-P5x cells, with rucaparib 20 µM, 100% = cells with rucaparib alone
[47] = at 1.25 µM, OCI-P5x cells, without rucaparib
[48] = at 5 µM, OCI-C5x cells, with rucaparib 10 µM, 100% = cells with rucaparib alone
[49] = at 5 µM, OCI-C5x cells, without rucaparib
[50] = at 5 µM, OCI-P5x cells, with rucaparib 20 µM, 100% = cells with rucaparib alone
[51] = at 5 µM, OCI-P5x cells, without rucaparib

CCOC(=O)N1CCN(/[N+]([O-])=N/Oc2ccc([N+](=O)[O-])cc2[N+](=O)[O-])CC1
inactive: outcome [2] | fold change [10, 14] 1.15
active: AC50 [1] 16600 nM | AC50 [3] 5900 nM | AC50 [4] 4180 nM | AC50 [5] 4170 nM | AC50 [6] 3320 nM | AC50 [7] 10500 nM | AC50 [8] 4170 nM | IC50 [9] 23500 nM
2110: cell count [10, 16]
1.4: fold change [10, 15]
1840: cell count [10, 17]

CC(C)(OCc1nn(Cc2ccccc2)c2ccccc12)C(=O)O
inactive: outcome [1] | outcome [2] | outcome [3] | outcome [4] | outcome [5] | outcome [6] | outcome [7] | outcome [8] | outcome [9] | fold change [10, 14] 0.935 | z-score [11, 18] -0.401
9310: cell count [10, 16]
0.724: fold change [10, 15]
9960: cell count [10, 17]
-0.561: z-score [11, 19]

Cn1cc(-c2ccc3nnc(Sc4ccc5ncccc5c4)n3n2)cn1
0.75: z-score [11, 19]
7530: cell count [12]
8160: cell count [10, 17]
1.79: SSMD [12]
active: viability [13, 22] 97.6% | viability [13, 23] 94.3% | viability [13, 27] 98.6% | viability [13, 50] 91.5%
inactive: outcome [1] | outcome [2] | outcome [3] | outcome [4] | outcome [5] | outcome [6] | outcome [7] | outcome [8] | outcome [9] | fold change [10, 14] 0.884 | plate-normalised HSF1 focus index [12] 1.11 | z-score [11, 18] -0.396 | viability [13, 20] 127% | viability [13, 21] 127% | viability [13, 24] 135% | viability [13, 25] 125% | viability [13, 26] 111% | viability [13, 28] 132% | viability [13, 29] 125% | viability [13, 30] 112% | viability [13, 31] 102% | viability [13, 32] 126% | viability [13, 33] 122% | viability [13, 34] 110% | viability [13, 35] 103% | viability [13, 36] 120% | viability [13, 37] 124% | viability [13, 38] 103% | viability [13, 39] 110% | viability [13, 40] 126% | viability [13, 41] 123% | viability [13, 42] 107% | viability [13, 43] 106% | viability [13, 44] 131% | viability [13, 45] 124% | viability [13, 46] 105% | viability [13, 47] 104% | viability [13, 48] 157% | viability [13, 49] 114% | viability [13, 51] 100%
0.78: fold change [10, 15]
7210: cell count [10, 16]

CCS(=O)(=O)c1cccc(-c2cc(C(=O)NC3CCN(C)CC3)c(C)c3[nH]c4ncc(C)cc4c23)c1
active: AC50 [1] 590 nM | AC50 [2] 2960 nM | AC50 [3] 2640 nM | AC50 [4] 5260 nM | AC50 [5] 1480 nM | AC50 [6] 590 nM | AC50 [7] 8330 nM | AC50 [8] 1480 nM | IC50 [9] 1480 nM | z-score [11, 18] 2.57
1090: cell count [10, 17]
-0.249: z-score [11, 19]
0.946: fold change [10, 15]
1160: cell count [10, 16]
inactive: fold change [10, 14] 1.06

Cc1ccc(C(=O)Nc2ccc(CN3CCN(C)CC3)c(C(F)(F)F)c2)cc1C#Cc1cnc2cccnn12
1.5: SSMD [12]
814: cell count [10, 16]
7680: cell count [12]
active: AC50 [1] 590 nM | AC50 [2] 418 nM | AC50 [3] 6620 nM | AC50 [4] 1180 nM | AC50 [5] 661 nM | AC50 [6] 833 nM | AC50 [7] 8330 nM | AC50 [8] 2350 nM | IC50 [9] 2950 nM | viability [13, 20] 94.7% | viability [13, 24] 98% | viability [13, 30] 97% | viability [13, 32] 95.2% | viability [13, 35] 89.9% | viability [13, 36] 94.7% | viability [13, 38] 88.1% | viability [13, 40] 93.2% | viability [13, 42] 44.4% | viability [13, 43] 77.9% | viability [13, 44] 58.9% | viability [13, 46] 24.3% | viability [13, 47] 28.1% | viability [13, 48] 2.01% | viability [13, 49] 3.5% | viability [13, 50] 8.21% | viability [13, 51] 6.01%
inactive: fold change [10, 14] 1.36 | plate-normalised HSF1 focus index [12] 1.09 | z-score [11, 18] 1.37 | viability [13, 21] 114% | viability [13, 22] 108% | viability [13, 23] 114% | viability [13, 25] 122% | viability [13, 26] 103% | viability [13, 27] 111% | viability [13, 28] 104% | viability [13, 29] 130% | viability [13, 31] 107% | viability [13, 33] 127% | viability [13, 34] 102% | viability [13, 37] 117% | viability [13, 39] 111% | viability [13, 41] 118% | viability [13, 45] 116%
1.05: fold change [10, 15]
-2.78: z-score [11, 19]
597: cell count [10, 17]

Cc1cnc(Nc2ccc(N3CCN(C)CC3)cc2)nc1Nc1cccc(S(=O)(=O)NC(C)(C)C)c1
0.413: fold change [10, 15]
active: AC50 [1] 2950 nM | AC50 [2] 5900 nM | AC50 [3] 5900 nM | AC50 [4] 6620 nM | AC50 [5] 2950 nM | AC50 [6] 1860 nM | AC50 [7] 14800 nM | AC50 [8] 2950 nM | IC50 [9] 4680 nM
-3.35: z-score [11, 19]
2300: cell count [10, 16]
1880: cell count [10, 17]
inactive: fold change [10, 14] 1.22 | z-score [11, 18] 1.59

O=C(NC1CCOCC1)c1ccc(-c2cc(-c3cn[nH]c3-c3ccccn3)ccn2)cc1
0.736: fold change [10, 15]
8800: cell count [10, 16]
0.682: z-score [11, 19]
inactive: outcome [1] | outcome [2] | outcome [3] | outcome [4] | outcome [5] | outcome [6] | outcome [7] | outcome [8] | outcome [9] | fold change [10, 14] 0.83 | z-score [11, 18] -0.384
10600: cell count [10, 17]
